Laboratory results reported in the supplement of paper PMC8975748.
Counter-ions that a name gives are not always drawn.

test system: Saccharomyces cerevisiae BY4741 SeMeCo community; assay: z-score of subpopulation abundance vs DMSO median, subpopulation auxotrophic for UM; higher = larger share of this subpopulation than in DMSO controls; conditions: 10 µM; 24 h; SM minimal medium; subpopulation (auxotrophy): UM
Description: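 Fluorescent four-plasmid SeMeCo (self-establishing metabolically cooperating S. cerevisiae BY4741 community; plasmids pH-mRuby2, pL-mWasabi, pU-eCFP, pM-TagRFP657) was grown 24 h in minimal SM medium with each Selleck FDA-approved drug at 10 µM in 384-well plates. Cells were fixed and imaged by high-content confocal microscopy. For each auxotrophic subpopulation (and the prototroph), a z-score gives the deviation from the DMSO vehicle-control population median.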

Structure (SMILES) | z-score of subpopulation abundance
CO[C@@H]1[C@H](OC(=O)/C=C/C=C/C=C/C=C/C(=O)O)CC[C@]2(CO2)[C@H]1[C@@]1(C)O[C@@H]1CC=C(C)C [Fumagillin] | 0.11
CCS(=O)(=O)CCn1c([N+](=O)[O-])cnc1C [Tinidazole] | -0.43
COc1ccc2cc3[n+](cc2c1OC)CCc1cc2c(cc1-3)OCO2 [Berberine Sulfate] | 0.73
NC(=O)OCC(COC(N)=O)c1ccccc1 [Felbamate] | -0.58
CCCCN(CCCC)CC(O)c1cc(Cl)cc2c1-c1ccc(Cl)cc1/C2=C/c1ccc(Cl)cc1 (stereo not given) [Lumefantrine] | 2.56
C[C@@H](O)[C@H]1C(=O)N2C(C(=O)O)=C([C@H]3CCCO3)S[C@H]12 [Faropenem Sodium] | 1.27
COc1c(N2CCNC(C)C2)c(F)cc2c(=O)c(C(=O)O)cn(C3CC3)c12 (stereo not given) [Gatifloxacin] | 0.32
C[C@H]1NCc2cc(-c3ccc4c(=O)c(C(=O)O)cn(C5CC5)c4c3OC(F)F)ccc21 [Garenoxacin] | -0.07
CC[C@H]1OC(=O)[C@H](C)[C@@H](O[C@H]2C[C@@](C)(OC)[C@@H](O)[C@H](C)O2)[C@H](C)[C@@H](O[C@@H]2O[C@H](C)C[C@H](N(C)C)[C@H]2O)[C@](C)(O)C[C@@H](C)C(=O)[C@H](C)[C@@H](O)[C@]1(C)O [Erythromycin] | -0.8
O=[N+]([O-])c1ccc(O)c2ncccc12 [Nitroxoline] | 4.38
COc1ncnc(NS(=O)(=O)c2ccc(N)cc2)c1OC [Sulfadoxine] | 0.98
CC1(C)S[C@@H]2[C@H](NC(=O)[C@H](C(=O)O)c3ccsc3)C(=O)N2[C@H]1C(=O)O [Ticarcillin sodium] | -0.45
Nc1ccc(S(=O)(=O)Nc2ncccn2)cc1 [Sodium sulfadiazine] | -0.13
CC1(C)S[C@@H]2[C@H](NC(=O)Cc3ccccc3)C(=O)N2[C@H]1C(=O)O [Benzylpenicillin potassium] | -0.02
CCN(CC)CCOCCOC(=O)C1(c2ccccc2)CCCC1 [Pentoxyverine Citrate] | -0.39
O=c1[nH]cnc2c1ncn2[C@@H]1O[C@H](CO)[C@@H](O)[C@H]1O [Isoprinosine] | -0.74
NC[C@H]1O[C@H](O[C@H]2[C@H](O[C@@H]3O[C@H](CO)[C@@H](O)[C@H]3O)[C@@H](O)[C@H](N)C[C@@H]2N)[C@H](N)[C@@H](O)[C@@H]1O [Ribostamycin Sulfate] | 0.36
COc1ccc2cc3[n+](cc2c1OC)CCc1cc2c(cc1-3)OCO2 [Berberine chloride] | -0.09
CCN(CC)CCNC(=O)c1cc(Cl)c(N)cc1OC [Metoclopramide HCl] | -1.49
Nc1nc2[nH]cc(CCc3ccc(C(=O)N[C@@H](CCC(=O)O)C(=O)O)cc3)c2c(=O)[nH]1 [Pemetrexed] | -7.46

Structure (SMILES) | z-score of subpopulation abundance
CN1CCN(C2=Nc3ccccc3Oc3ccc(Cl)cc32)CC1 [Loxapine Succinate] | 0.97
CCC(=O)NS(=O)(=O)c1ccc(-c2c(-c3ccccc3)noc2C)cc1 [Parecoxib Sodium] | 0.8
C=CC[C@@H]1/C=C(\C)C[C@H](C)C[C@H](OC)[C@H]2O[C@@](O)(C(=O)C(=O)N3CCCC[C@H]3C(=O)O[C@H](/C(C)=C/[C@@H]3CC[C@@H](O)[C@H](OC)C3)[C@H](C)[C@@H](O)CC1=O)[C@H](C)C[C@@H]2OC [Tacrolimus (FK506)] | 1.02
CC1=CC[C@@](O)(C(C)C)CC1 [Terpinen-4-ol] | 0.26
CC1=C(C(=O)O)N2C(=O)[C@@H](NC(=O)[C@H](N)C3=CCC=CC3)[C@H]2SC1 [Cefradine] | -0.6
Cc1cc(NS(=O)(=O)c2ccc(N)cc2)no1 [Sulfamethoxazole sodium] | 1.33
CCC(=O)Oc1ccc2c(c1)CCC1C2CCC2(C)C(OC(=O)CC)CCC12 (stereo not drawn) [Estradiol dipropionate(17-Beta-Estradiol-3,17-Dipropionate)] | 0.34
Nc1ccc(S(=O)(=O)NC(=O)c2ccccc2)cc1 [Sulfabenzamide] | -1.04
Cc1nnc(NS(=O)(=O)c2ccc(N)cc2)s1 [Sulfamethizole] | -0.65
Cn1cc(C(=O)[C@@H]2CCc3[nH]cnc3C2)c2ccccc21 [Ramosetron Hydrochloride] | 0.33
COC(=O)C1=C(C)NC(C)=C(C(=O)OC(C)(C)CN(C)CCC(c2ccccc2)c2ccccc2)C1c1cccc([N+](=O)[O-])c1 (stereo not given) [Lercanidipine] | -0.89
CNS(=O)(=O)CCc1ccc2[nH]cc(C3CCN(C)CC3)c2c1 [Naratriptan HCl] | 0.23
CN1CC(=O)N2[C@H](c3ccc4c(c3)OCO4)c3[nH]c4ccccc4c3C[C@@H]2C1=O [Tadalafil] | -0.26
CCN1CCCC1CNC(=O)c1cc(S(N)(=O)=O)ccc1OC (stereo not given) [Sulpiride] | -0.33
C1N2CN3CN1CN(C2)C3 [Methenamine] | 0.8
CC1(C)S[C@@H]2[C@H](NC(=O)[C@H](N)c3ccccc3)C(=O)N2[C@H]1C(=O)O [Ampicillin sodium] | -0.31
COC(=O)C1=C(C)NC(C)=C(C(=O)OC(C)(C)CN(C)CCC(c2ccccc2)c2ccccc2)C1c1cccc([N+](=O)[O-])c1 (stereo not given) [Lercanidipine hydrochloride] | -1.34
CCC(=O)c1c(O)cc(O)cc1O [Flopropione] | 0.25
CCC(C)(Oc1ccc(C2(c3ccc(OC(C)(CC)C(=O)O)cc3)CCCCC2)cc1)C(=O)O (stereo not given) [Clinofibrate] | -2.08
COC(=O)Nc1nc2cc(Sc3ccccc3)ccc2[nH]1 [Fenbendazole] | 0.27
